In PubChem BioAssay AID1159580 (chemical genetic matrix, 2015):
Values joined by “and” are separate entries in the source; they are usually repeats but may differ in a detail not shown here. Identical values can stand only once. The whole screen tested about 5,500 compounds, of which about 2,000 (36%) were called active. Not shown: some 18% with an inconclusive outcome. Cut-off read from the data, not from the text of the source: active = normalized growth mostly below about 0.91 (no sharp cut-off); inconclusive = no clear call, values can overlap the other calls; inactive = mostly above about 0.92. The list shows a part of the results.

Assay: chemical genetic growth profiling, strain panel (AID 1159580);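 note: tested at 20 µM; growth read once vehicle control cultures reached saturation at 30 °C; 1 = growth at the plate median or of vehicle wells; lower values mean less growth of the strain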
Conditions: growth OD

Measured: normalized growth

NC1CC1c1ccccc1 (stereo not drawn)
inactive: S. cerevisiae deletion strains, locus YAL013W, strain DEP1, stronger effect = lower value 1.02 | S. cerevisiae deletion strains, locus YAL040C, strain CLN3, stronger effect = lower value 0.989 | S. cerevisiae deletion strains, locus YBR021W, strain FUR4, stronger effect = lower value 1.02 | S. cerevisiae deletion strains, locus YBR229C, strain ROT2, stronger effect = lower value 1.02 | S. cerevisiae deletion strains, locus YCL029C, strain bik1, stronger effect = lower value 0.985 | S. cerevisiae deletion strains, locus YCL061C, strain MRC1 (second series), stronger effect = lower value 1.01 | S. cerevisiae deletion strains, locus YDL035C, strain GPR1, stronger effect = lower value 1.02 | S. cerevisiae deletion strains, locus YDL074C, strain BRE1, stronger effect = lower value 1.05 | S. cerevisiae deletion strains, locus YDL101C, strain DUN1, stronger effect = lower value 1.03 | S. cerevisiae deletion strains, locus YDL134C, strain PPH21, stronger effect = lower value 1.02 | S. cerevisiae deletion strains, locus YDL185W, strain tfp1, stronger effect = lower value 0.989 | S. cerevisiae deletion strains, locus YDL192W, strain arf1, stronger effect = lower value 0.988 | S. cerevisiae deletion strains, locus YDR101C, strain arx1, stronger effect = lower value 0.976 | S. cerevisiae deletion strains, locus YDR150W, strain NUM1, stronger effect = lower value 1.02 | S. cerevisiae deletion strains, locus YDR162C, strain NBP2, stronger effect = lower value 1.03 | S. cerevisiae deletion strains, locus YDR318W, strain mcm21, stronger effect = lower value 0.979 | S. cerevisiae deletion strains, locus YDR363W, strain ESC2, stronger effect = lower value 0.946 | S. cerevisiae deletion strains, locus YDR388W, stronger effect = lower value 0.981 | S. cerevisiae deletion strains, locus YDR502C, strain sam2, stronger effect = lower value 0.995 | S. cerevisiae deletion strains, locus YEL061C, strain CIN8, stronger effect = lower value 1.01 | S. cerevisiae deletion strains, locus YER002W, strain NOP16, stronger effect = lower value 1.02 | S. cerevisiae deletion strains, locus YER110C, stronger effect = lower value 0.981 | S. cerevisiae deletion strains, locus YER155C, strain BEM2, stronger effect = lower value 1.01 | S. cerevisiae deletion strains, locus YER167W, strain BCK2, stronger effect = lower value 1.01 | S. cerevisiae deletion strains, locus YGL078C, strain dbp3, stronger effect = lower value 0.988 | S. cerevisiae deletion strains, locus YGL086W, strain mad1, stronger effect = lower value 0.975 | S. cerevisiae deletion strains, locus YGL248W, strain PDE1, stronger effect = lower value 1.03 | S. cerevisiae deletion strains, locus YGR078C, strain PAC10, stronger effect = lower value 1.02 | S. cerevisiae deletion strains, locus YGR135W, strain pre9, stronger effect = lower value 0.994 | S. cerevisiae deletion strains, locus YGR229C, strain SMI1, stronger effect = lower value 1.02 | S. cerevisiae deletion strains, locus YGR252W, strain gcn5, stronger effect = lower value 0.922 | S. cerevisiae deletion strains, locus YHR030C, strain SLT2, stronger effect = lower value 1.01 | S. cerevisiae deletion strains, locus YHR079C, strain IRE1 (second series), stronger effect = lower value 0.981 | S. cerevisiae deletion strains, locus YHR094C, strain hxt1, stronger effect = lower value 0.99 | S. cerevisiae deletion strains, locus YHR129C, strain ARP1, stronger effect = lower value 1.02 | S. cerevisiae deletion strains, locus YHR200W, strain rpn10, stronger effect = lower value 0.991 | S. cerevisiae deletion strains, locus YIL066C, strain RNR3, stronger effect = lower value 1.02 | S. cerevisiae deletion strains, locus YIL073C, strain SPO22, stronger effect = lower value 0.972 | S. cerevisiae deletion strains, locus YIL125W, strain kgd1, stronger effect = lower value 0.987 | S. cerevisiae deletion strains, locus YIR030C, strain dcg1, stronger effect = lower value 0.993 | S. cerevisiae deletion strains, locus YJL095W, strain BCK1, stronger effect = lower value 1.03 | S. cerevisiae deletion strains, locus YJL134W, strain LCB3, stronger effect = lower value 1.02 | S. cerevisiae deletion strains, locus YJL168C, strain set2, stronger effect = lower value 0.988 | S. cerevisiae deletion strains, locus YJL187C, strain SWE1 (second series), stronger effect = lower value 1.02 | S. cerevisiae deletion strains, locus YJR043C, strain POL32, stronger effect = lower value 0.992 | S. cerevisiae deletion strains, locus YJR075W, strain HOC1, stronger effect = lower value 1.01 and 1.03 | S. cerevisiae deletion strains, locus YKL009W, strain mrt4, stronger effect = lower value 1.01 | S. cerevisiae deletion strains, locus YKL068W, stronger effect = lower value 0.997 | S. cerevisiae deletion strains, locus YKL085W, strain MDH1 (second series), stronger effect = lower value 1.03 | S. cerevisiae deletion strains, locus YKL085W, strain MDH1, stronger effect = lower value 1.03 | S. cerevisiae deletion strains, locus YKL190W, strain CNB1, stronger effect = lower value 1.02 | S. cerevisiae deletion strains, locus YKR001C, strain vps1, stronger effect = lower value 0.987 | S. cerevisiae deletion strains, locus YLR039C, strain RIC1, stronger effect = lower value 1.06 | S. cerevisiae deletion strains, locus YLR058C, strain SHM2, stronger effect = lower value 1.02 | S. cerevisiae deletion strains, locus YLR102C, strain apc9, stronger effect = lower value 0.996 | S. cerevisiae deletion strains, locus YLR262C, strain YPT6, stronger effect = lower value 1.05 | S. cerevisiae deletion strains, locus YLR268W, strain sec22, stronger effect = lower value 0.989 | S. cerevisiae deletion strains, locus YLR330W, strain CHS5, stronger effect = lower value 1.01 | S. cerevisiae deletion strains, locus YLR342W, strain FKS1 (second series), stronger effect = lower value 0.994 | S. cerevisiae deletion strains, locus YLR371W, strain rom2, stronger effect = lower value 0.984 | S. cerevisiae deletion strains, locus YLR418C, strain cdc73, stronger effect = lower value 0.992 | S. cerevisiae deletion strains, locus YML016C, strain PPZ1, stronger effect = lower value 1.03 | S. cerevisiae deletion strains, locus YML032C, strain rad52, stronger effect = lower value 0.975 | S. cerevisiae deletion strains, locus YML124C, strain tub3, stronger effect = lower value 0.997 | S. cerevisiae deletion strains, locus YMR078C, strain ctf18, stronger effect = lower value 0.981 | S. cerevisiae deletion strains, locus YMR223W, strain ubp8, stronger effect = lower value 0.972 | S. cerevisiae deletion strains, locus YMR263W, strain SAP30, stronger effect = lower value 1.03 | S. cerevisiae deletion strains, locus YMR307W, strain GAS1, stronger effect = lower value 0.976 and 1.01 | S. cerevisiae deletion strains, locus YNL067W, strain RPL9B, stronger effect = lower value 1.03 | S. cerevisiae deletion strains, locus YNL128W, strain TEP1, stronger effect = lower value 1.03 | S. cerevisiae deletion strains, locus YNL153C, strain GIM3, stronger effect = lower value 1.03 and 0.972 | S. cerevisiae deletion strains, locus YNL175C, strain NOP13, stronger effect = lower value 0.999 | S. cerevisiae deletion strains, locus YNL197C, strain WHI3, stronger effect = lower value 1.01 | S. cerevisiae deletion strains, locus YNL224C, strain SQS1, stronger effect = lower value 1 | S. cerevisiae deletion strains, locus YNL233W, strain BNI4, stronger effect = lower value 1.02 | S. cerevisiae deletion strains, locus YNL250W, strain rad50, stronger effect = lower value 1.01 | S. cerevisiae deletion strains, locus YNL271C, strain bni1, stronger effect = lower value 0.978 | S. cerevisiae deletion strains, locus YNL298W, strain CLA4, stronger effect = lower value 0.996 | S. cerevisiae deletion strains, locus YNL307C, strain MCK1, stronger effect = lower value 0.979 | S. cerevisiae deletion strains, locus YNL322C, strain KRE1, stronger effect = lower value 1.02 | S. cerevisiae deletion strains, locus YNR052C, strain pop2, stronger effect = lower value 0.968 | S. cerevisiae deletion strains, locus YOL006C, strain TOP1, stronger effect = lower value 1.09 | S. cerevisiae deletion strains, locus YOL147C, strain pex11, stronger effect = lower value 0.989 | S. cerevisiae deletion strains, locus YOR061W, strain CKA2, stronger effect = lower value 1.02 | S. cerevisiae deletion strains, locus YOR069W, strain VPS5, stronger effect = lower value 1.01 | S. cerevisiae deletion strains, locus YOR083W, strain WHI5 (second series), stronger effect = lower value 1 | S. cerevisiae deletion strains, locus YOR136W, strain idh2, stronger effect = lower value 0.981 | S. cerevisiae deletion strains, locus YOR144C, strain elg1, stronger effect = lower value 0.984 | S. cerevisiae deletion strains, locus YOR184W, strain ser1, stronger effect = lower value 0.976 | S. cerevisiae deletion strains, locus YOR316C, strain cot1, stronger effect = lower value 0.992 | S. cerevisiae deletion strains, locus YPL055C, strain LGE1, stronger effect = lower value 1.06 and 0.992 | S. cerevisiae deletion strains, locus YPL241C, strain CIN2, stronger effect = lower value 1.02 | S. cerevisiae deletion strains, locus YPR119W, strain clb2, stronger effect = lower value 0.994 | S. cerevisiae deletion strains, locus YPR141C, strain kar3, stronger effect = lower value 0.99 | S. cerevisiae deletion strains, locus YPR163C, strain tif3, stronger effect = lower value 0.988 | S. cerevisiae deletion strains, locus YPR167C, strain met16, stronger effect = lower value 0.985 | S. cerevisiae deletion strains, strain wtn01, stronger effect = lower value 0.988 | S. cerevisiae strains, strain wild type, stronger effect = lower value 1.01
